# Hit rate of the full screen: of about 220,000 compounds, about 530 (0.24%) were called active. Cut-off read from the data, not from the text of the source: active = inhibition above about 13%; inconclusive = no clear call, values can overlap the other calls; inactive = below that. The list comes from a sample in which actives are over-represented; it also holds similar structures and randomly drawn compounds. Entries with a potency or affinity are not part of this list.
# Target: Bifunctional protein GlmU (Mycobacterium tuberculosis (strain ATCC 25618 / H37Rv)) (UniProt P9WMN3)
# Sequence (P9WMN3 whole entry, looked up): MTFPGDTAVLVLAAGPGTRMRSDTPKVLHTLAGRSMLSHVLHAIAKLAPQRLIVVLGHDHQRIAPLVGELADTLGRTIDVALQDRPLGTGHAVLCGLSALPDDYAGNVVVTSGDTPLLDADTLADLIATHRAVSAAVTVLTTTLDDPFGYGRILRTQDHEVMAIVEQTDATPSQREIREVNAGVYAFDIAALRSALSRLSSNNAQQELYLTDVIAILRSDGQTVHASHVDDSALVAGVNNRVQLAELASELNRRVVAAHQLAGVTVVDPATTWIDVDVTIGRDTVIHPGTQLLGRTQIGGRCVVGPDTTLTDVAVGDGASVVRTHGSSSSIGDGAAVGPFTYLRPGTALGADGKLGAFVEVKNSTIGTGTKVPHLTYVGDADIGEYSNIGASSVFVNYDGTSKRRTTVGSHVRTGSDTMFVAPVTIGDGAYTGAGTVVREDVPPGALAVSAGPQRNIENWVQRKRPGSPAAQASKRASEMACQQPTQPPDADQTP
# Assay: inhibition of mycobacterial GlmU enzyme – biochemical, glucosamine-1-phosphate acetyltransferase (AID 1376);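 note: 0% = complete reaction with vehicle and 100% = reaction without substrate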
# Details: M. tuberculosis GlmU acetyltransferase enzyme assay; hits give high values;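 tested at 30 µM in the primary screen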
row,SMILES,inhibition
1,CCOC(=O)C1(C)C=C(Nc2ccc(O)cc2)C(=O)N1c1ccc(O)cc1 (configuration not stated),9.21% (inactive)
2,COc1ccc(C(=O)N/N=C(\C)c2ccc3c(c2)C2C=CCC2C(c2ccccc2)N3)cc1 (configuration not stated),7.99% (inactive)
3,N#CC12CCCCC1CC1CCCCC1(C#N)N2CCO (configuration not stated),0.23% (inactive)
4,CN(C(=O)CC(=O)Nc1ccc(Cl)c(Cl)c1)c1ccccc1,0.26% (inactive)
5,Cc1cc(C)c2c(=O)n(CC(=O)Nc3ccc(Cl)cc3)sc2n1,13% (active)
6,Cc1ccc(-n2c(C)nc3c(cnn3-c3ccc(C)c(C)c3)c2=O)cc1C,6.8% (inactive)
7,CNc1ccc(Br)cc(C(=O)/C=C/c2cccc(Cl)c2Cl)c1=O,13% (active)
8,CCN(CC)S(=O)(=O)c1ccc(OC)c(NC(=O)c2ccc([N+](=O)[O-])cc2)c1,-2.82% (inactive)
9,CC(C)Oc1ccc(C(=O)N2CCCC2C(=O)O)cc1 (configuration not stated),1.48% (inactive)
10,O=C1N=c2ccccc2=C1c1sc(=S)n(NC(=O)c2cccc(O)c2)c1O,-0.24% (inactive)
11,CC1=CC(=Nc2c(C)n(C)n(-c3ccccc3)c2=O)C=C(C)C1=O,-6.33% (inactive)
12,CNCc1nc2ccccc2[nH]1,2.1% (inactive)
13,CCCCN(CCCC)CCNC(=O)CNC(=O)c1cccs1,2.63% (inactive)
14,O=c1[nH]c(=S)[nH]c(O)c1C(c1ccccn1)c1c(O)[nH]c(=S)[nH]c1=O,9.35% (inactive)
15,S=C=Nc1ccccn1,-0.05% (inactive)
16,CCn1cnc2c1c(=O)n(CC(=O)Nc1ccc3c(c1)OC(F)(F)O3)c(=O)n2Cc1ccccc1,-4.42% (inactive)
17,CC(C)C1Nc2c(O)cc(Cl)c([N+](=O)[O-])c2C2C=CCC21 (configuration not stated),4.55% (inactive)
18,Cc1ccccc1/C=N/NC(=O)Cc1ccc(Cl)cc1,0.8% (inactive)
19,COC(=O)c1ccc(S(=O)(=O)N2CCCCCC2)n1C,12.8% (active)
20,COc1ccc(N2C(=O)CC(C3CCCO3)C2=O)cc1 (configuration not stated),6.39% (inactive)
21,O=C1c2ccccc2S(=O)(=O)c2cc(C(=O)N3CCN(c4ccccc4)CC3)ccc21,-0.95% (inactive)
22,CCC1=NN(C(=O)c2ccc(Br)cc2)C(O)(c2ccccc2)C1 (configuration not stated),1.41% (inactive)
23,CC(=O)c1ccc(N2CCN(C(=O)Nc3cccc(F)c3)CC2)cc1,-1.45% (inactive)
24,COc1cccc(C2/C(=C(\O)c3ccc4c(c3)OCO4)C(=O)C(=O)N2CCN(C)C)c1OC (configuration not stated),1.43% (inactive)
25,COc1ccc(Cc2c(O)nc[nH]c2=O)cc1,22.8% (active)

row,SMILES,inhibition
1,O=C1OC(c2cccs2)=N/C1=C\c1ccc(-c2cccc(Cl)c2)o1,7.15% (inactive)
2,Cc1ccc(S(=O)(=O)Nn2c(O)c(C=C3N=c4ccccc4=N3)sc2=S)cc1,0.22% (inactive)
3,N#Cc1c(-n2cccc2)cccc1-n1cccc1,9.31% (inactive)
4,COC(=O)C1=C2c3[nH]c4ccccc4c3CCN2C(=O)CC1,-2.64% (inactive)
5,c1ccc(CSc2nnc(-c3cccs3)n2Cc2ccco2)cc1,-1.39% (inactive)
6,CCCc1ccc(C(=O)NNc2cc(Cl)ccc2Cl)cc1,2.48% (inactive)
7,Nc1cc2nc3ccccc3nc2cc1N,1.38% (inactive)
8,C/C=C1/CN2[C@@H]3C4CO[C@@H]3c3c([nH]c5cc(OC)ccc35)[C@@H]2CC14 (some centres not stated),4.24% (inactive)
9,CC(=O)Nc1ccc(S(=O)(=O)N2CCN(c3ccccn3)CC2)cc1,14% (active)
10,O=c1/c(=C\c2ccc(O)cc2)sc2nc(-c3ccccc3)c(-c3ccccc3)n12,-5.24% (inactive)
11,Cc1cccc(CSc2nc3c(cc2C#N)CN(C)CC3)c1,-4.03% (inactive)
12,COc1ccccc1CCc1nnc(CCC(=O)NC(C)Cc2ccsc2)o1 (configuration not stated),1.67% (inactive)
13,CC(C)CCN1CCN(CC#Cc2ccccc2)CC1CCO (configuration not stated),-6.43% (inactive)
14,Cc1c2cc(O)c(=O)cc-2oc2cc(O)c(O)cc12,27.1% (active)
15,O=C(NNS(=O)(=O)c1cc(Cl)cc(Cl)c1)c1sccc1-n1cccc1,13.9% (active)
16,O=C(CN1C(=O)S/C(=C\c2ccccc2)C1=O)NNC(=O)c1ccccc1O,6.78% (inactive)
17,O=C(CCCN1C(=O)/C(=C/c2ccco2)SC1=S)Nc1cccc(C(=O)O)c1,8.84% (inactive)
18,CSC1=NSC2=NC(=O)/C(=C\c3coc4ccccc4c3=O)C(=N)N12,7.97% (inactive)
19,COc1ccc(/C=N/NC(=O)c2ccccc2O)cc1Cn1cc([N+](=O)[O-])cn1,-1.22% (inactive)
20,Cc1ccc(S(=O)(=O)N(C)C)cc1NC(=S)NC(=O)C12CC3CC(CC(C3)C1)C2,-3.56% (inactive)
21,COc1ccc2nc(C)cc(SCC(=O)OC(C)C)c2c1,-3.07% (inactive)
22,C=CCOc1ccc(C2C(C(=O)c3ccco3)=C(O)C(=O)N2c2nnc(C)s2)cc1 (configuration not stated),-3.01% (inactive)
23,CCS(=O)(=O)NCCNc1ccc([N+](=O)[O-])cc1,1.84% (inactive)
24,COc1ccc2cc(-c3[nH]ncc3CN3CCCCO3)ccc2c1,-2.52% (inactive)
25,CCCS(=O)(=O)N1CCC(C(=O)N2CCN(Cc3ccccc3)CC2)CC1,30.1% (active)

row,SMILES,inhibition
1,CCC(C)C1NC(=S)N(C2CCCCC2)C1=O (configuration not stated),15.5% (active)
2,Nc1nc2n(n1)C(c1ccc(F)cc1)CC(c1ccc(F)cc1)N2 (configuration not stated),-1.02% (inactive)
3,COCCCNC(=O)C1CCN(C(=O)c2cc3sccc3n2Cc2ccc(F)cc2)CC1,1.5% (inactive)
4,Cc1ccc(N2C(=O)NC(=O)/C(=C/c3ccc(-c4ccc(C(=O)O)c(Cl)c4)o3)C2=O)cc1,6.82% (inactive)
5,Cc1ccsc1/C=N/NC(=S)NCc1ccccc1,0.62% (inactive)
6,COC(=O)c1oc2c(c1C)C1(CCC2)SCCS1,-1.66% (inactive)
7,COC(C[C@H]1O[C@@H]1C(=O)[C@H](C)OCc1ccccc1)OC,5.93% (inactive)
8,O=c1[nH]nc(SCc2nnc(-c3cccc(Cl)c3)o2)n1C1CCCCC1,1.07% (inactive)
9,COc1cccc2c1NC(C(=O)O)C1CC=CC21 (configuration not stated),60.8% (active)
10,CC(=O)c1ccc(NC(=O)CSc2nnc(-c3ccco3)c(-c3ccco3)n2)cc1,9.28% (inactive)
11,Cc1cccc(OCCNC(=O)c2ncn[nH]2)c1,1.93% (inactive)
12,Cc1cccc(CSc2nnc(-c3ccccn3)n2N)c1,1.5% (inactive)
13,COc1ccc(N/C=C2/Sc3ccccc3NC2=O)cc1,0.09% (inactive)
14,O=C(c1cccc(Cl)c1)N1CCN(Cc2c[nH]c3ccccc23)CC1,7.63% (inactive)
15,O=C1C2C3C=CC(CC3)C2C(=O)N1/N=C/c1c(O)ccc2ccccc12 (configuration not stated),-1.22% (inactive)
16,COc1ccc(C(=O)NC(=S)Nc2ccc(N3CCCC3)cc2)cc1,-3.46% (inactive)
17,CCc1cc2c(SCC(=O)C(C#N)=C3N(C)c4ccccc4N3C)ncnc2s1,15% (active)
18,Cc1ccc(/C=C2/NC(=O)N(c3ccccc3)C2=O)o1,-0.29% (inactive)
19,O=C(NCCCN1CCOCC1)c1sc2cc(F)ccc2c1Cl,-2.73% (inactive)
20,COc1ccc(CNC(=O)Nc2ccc3c(c2)N(C)C(=O)CS3)cc1,-4.33% (inactive)
21,C=CCOc1ccc(C2C(C(=O)c3cccs3)=C(O)C(=O)N2c2nnc(C)s2)cc1 (configuration not stated),15% (active)
22,CC(C)CCN1CCN(CC(c2ccccc2)c2ccccc2)CC1CCO (configuration not stated),14% (active)
23,Cc1cccc(C2C3=C(Nc4[nH]n(-c5ccccc5)c(=O)c42)c2ccccc2C3=O)c1 (configuration not stated),14.6% (active)
24,CCOc1ccccc1NC=C1C(=O)OC2(CCCCC2)OC1=O,-1.31% (inactive)
25,CS(=O)(=O)NNC(=O)c1sccc1OCc1ncc(C(F)(F)F)cc1Cl,-2.98% (inactive)

row,SMILES,inhibition
1,NS(=O)(=O)c1cccc(NC(=O)CN2CCc3ccccc32)c1,-0.92% (inactive)
2,Fc1ccc(N2CCN(c3ncnc4nc[nH]c34)CC2)cc1,4.66% (inactive)
3,CCN(CC(=O)NCc1ccc(Cl)cc1)S(=O)(=O)c1ccc(NC(C)=O)cc1,-2.53% (inactive)
4,NS(=O)(=O)c1cccc(NC(=O)CSc2nc3ccccc3[nH]2)c1,4.49% (inactive)
5,COC(=O)c1sc(N2C(=O)C(=O)/C(=C(/O)c3ccc(C)cc3)C2c2ccco2)nc1C (configuration not stated),-0.75% (inactive)
6,Cc1ccc(NC(=S)N/N=C2\CC(C)(C)Oc3ccc(O)cc32)cc1,0.56% (inactive)
7,COc1ccc(CC(=O)Nc2c3c(nn2-c2cccc(C)c2C)CS(=O)C3)cc1 (configuration not stated),0.63% (inactive)
8,CCOc1cccc(NC(=O)/C(C#N)=C\c2cccnc2)c1,-1.75% (inactive)
9,O=[N+]([O-])c1cccc(/C=N/Nc2ccccn2)c1,0.69% (inactive)
10,Nc1c(C(=O)NC2CC2)sc2nc3c(c(-c4ccco4)c12)CC/C3=C/c1ccco1,16.9% (active)
11,O=C1CC(N(O)c2ccccc2)C(=O)N1Cc1ccccc1 (configuration not stated),8.24% (inactive)
12,O=C(Nc1ccccc1)c1nnsc1S(=O)(=O)c1ccc(Cl)cc1,6.59% (inactive)
13,O=c1cc(CSc2nnc3ccccn23)c2c(ccc3ccccc32)o1,5.61% (inactive)
14,CCCN1C(=O)c2cc(C(=O)Nc3ccccc3OC)ccc2C1Nc1ccccc1OC (configuration not stated),-4.43% (inactive)
15,COc1ccc2c(c1)CCc1c(C(=O)N3CCc4ccccc4C3)noc1-2,5.33% (inactive)
16,O=C1N=c2ccc(Br)cc2=C1c1sc(=S)n(NS(=O)(=O)c2ccccc2)c1O,13.8% (active)
17,CCCCC(=O)Nc1ccc(C(=O)Nc2ccc(S(=O)(=O)Nc3ccc(C)cc3)cc2)cc1,3.43% (inactive)
18,COc1cc(NC(=O)CCCSc2nc(-c3ccco3)cc(C(F)(F)F)n2)cc(OC)c1OC,-3.07% (inactive)
19,Cc1cccc(NC(=O)CN2C(=O)S/C(=C\c3ccc(O)c([N+](=O)[O-])c3)C2=O)c1,3.95% (inactive)
20,CC(/C=C1\SC(=S)N(C(C(=O)O)C(C)C)C1=O)=C\c1ccccc1 (configuration not stated),3.64% (inactive)
21,Cc1ccc(SC(C)c2nc(-c3ccncc3)no2)cc1 (configuration not stated),5.19% (inactive)
22,Cn1c(=O)c([N+](=O)[O-])c(NCc2ccc3c(c2)OCO3)c2ccccc21,0.57% (inactive)

# — PubChem BioAssay AID1376 (SRMLSC, 2008)
